NFkB transloc pot: enhances IL-1B driven NFkB nuclear translocation | 0.3% of 94,000 active | HUVEC IL-1B NFkB p65 nuclear translocation imaging | activation, % at 2 µM | AID 819;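 active = activation above 40%, about the mean plus 3 SD, also judged a hit on visual image review; inconclusive = activation above 40% but not a hit on visual review; inactive = activation not above 40% and no visual hit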;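 also: percent activation is computed from the nuclear over cytoplasmic p65 intensity ratio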
NFkB transloc inh: blocks IL-1B driven NFkB nuclear translocation in HUVEC cells | HUVEC IL-1B NFkB p65 nuclear translocation imaging | 0.43% of 94,000 active | inhibition, % at 2 µM;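 active = inhibition above about 30% together with a positive call from visual inspection of the well image, limit read from the data; inconclusive = inhibition above a set limit but visual check negative; inactive = inhibition not above a set limit, visual check negative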;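 also: nuclear over cytoplasmic p65 intensity ratio measured by imaging; 0% = IL-1B stimulated DMSO wells and 100% = unstimulated DMSO wells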
Insulin prom inh: TRM-6 insulin promoter activity inhibition. TRM-6 cells (human fetal islet line), insulin promoter-eGFP reporter, imaging; reporter expression induced with tamoxifen. inhibition, % at 2 µM. 0.9% of 130,000 active. AID 1273;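 active = inhibition above the mean plus 3 SD, with well images judged a real hit on visual review, cut at about 60% in these data, passing the limit was not always enough; inconclusive = inhibition over the cutoff but images rejected on review; inactive = inhibition not above the cutoff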
HUVEC tox IL1B: HUVEC cytotoxicity counter-screen, IL-1B stimulated. HUVEC cell count loss, Hoechst imaging. cell count reduction, % at 2 µM. 0.41% of 94,000 active. AID 845;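 active = cell count reduction more than 3 SD above the screen-wide mean, cut at about 70% in these data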;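 also: normalized per plate to untreated control cells as the no-loss baseline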
Numbers without * were called inactive; ? = inconclusive; nt = not tested or not shown. This is a sample that favours compounds with a hit; in the whole collection about 1.4% have one here.

SMILES	NFkB transloc pot	NFkB transloc inh	Insulin prom inh	HUVEC tox IL1B
CCC(CC)C(=O)c1c[nH]c(C(=O)NCc2ccccn2)c1	nt	nt	33	nt
CC(=O)N(CC(C)(C)CC=C(C)C)c1ccccc1	nt	nt	65*	nt
CN1C2CCC1/C(=C\c1ccccc1F)C(=O)/C2=C/c1ccccc1F	nt	nt	-14	nt
O=C(c1csc2ccccc12)N1CCN(c2ccc(Cl)c(Cl)c2)CC1	-62	62*	40	2
Cc1cccc(Cn2ncc(Cl)c(Cl)c2=O)c1	0	0	nt	-103
CCOc1cc(S(=O)(=O)NCCc2ccccc2C)c(OCC)cc1-n1cnnn1	26	-26	-3	-8
CCOc1cc(/C=N/O)ccc1OCc1ccc(C)cc1	nt	nt	-76	nt
CSc1nc(-c2ccccc2)nn1S(=O)(=O)c1ccccc1	4	-4	31	-48
COc1cc(S(=O)(=O)NCc2ccccn2)c(OC)cc1Cl	9	-9	6	-4
Cc1cc(N)n2ncc(-c3cccc(Br)c3)c2n1	13	-13	93*	-25
COC(=O)C1=C(C)N(c2ccc(Cl)c(Cl)c2)C(=O)C1	55*	-55	69	-13
COc1ccccc1-c1nc(C#N)c(N2CCN(c3cccc(Cl)c3)CC2)o1	-18	18	43	-60
O=C(NNC1=NC2(CCCC2)Cc2ccccc21)c1ccncc1	nt	nt	-6	nt
CCC(CC)C(=O)OCC(=O)Nc1cc(OC)c([N+](=O)[O-])cc1C	nt	nt	64*	nt
COc1ccc(Br)c2oc(S)cc(=O)c12	nt	nt	71*	nt
Cc1ccc(Nc2nc(-c3c(C)nc4ccccn34)cs2)cc1	-34	34*	nt	34
CCn1c(SCC(=O)Nc2cccc(NC(=O)c3cccs3)c2)nnc1-c1ccncc1	42*	-42	0	-40
COc1ccc(-n2c(SCC(N)=O)nnc2-c2ccccc2F)cc1	1	-1	48	-35
CCc1ccc(S(=O)(=O)c2nnn3c2nc(NCCNC(C)=O)c2ccccc23)cc1	nt	nt	83*	nt
O=C(CC(=O)c1cc(Cl)ccc1O)c1ccccc1	11	-11	-40	89*
COc1ccccc1OCC(=O)NCC1CCCCC1	-96	96*	48	94*
Cn1ccc(=S)c2ccccc21	nt	nt	89*	nt
O=C(NCc1ccco1)c1cc([N+](=O)[O-])cc([N+](=O)[O-])c1	nt	nt	67*	nt
CC(/C=C/c1ccco1)=N/NC(=O)OC(C)(C)C	nt	nt	-57	nt
CCN(c1ccc(NS(=O)(=O)c2cc(Cl)ccc2Cl)cc1)C(C)C	nt	nt	69*	nt
SMILES	NFkB transloc pot	NFkB transloc inh	Insulin prom inh	HUVEC tox IL1B
O=C(OCn1ncc(Cl)c(Cl)c1=O)c1ccc(C(F)(F)F)cc1	-41	41*	-36	2
Clc1ccc2c(N/N=C/c3cccc(Br)c3)ccnc2c1	nt	nt	73*	nt
c1ccc(-c2cc(-c3ccccc3)n3ncnc3n2)cc1	nt	nt	69*	nt
CCC(=O)N1CCN(c2nc3ccccc3s2)CC1	-37	37*	-50	19
Cc1ccc(S(=O)(=O)NCCN2CCOCC2)cc1	-31	31*	-4	6
CC(=O)Nc1nnc(SCc2ccc(F)cc2)s1	-6	6	26	80*
COc1cc(Cl)ccc1NC(=O)COc1ccccc1C(=O)N1CCN(c2ccc(O)cc2)CC1	11	-11	79*	-16
COCCCNC(=S)NC1CC2CCCC(C1)N2Cc1cccs1 (stereo not given)	1	-1	-14	-26
Cc1nc(OCc2ccccc2)c2sc3nc4c(cc3c2n1)COC(C)(C)C4	8	-8	-11	-1
Cc1cc(N)n2nc(-c3ccccc3)cc2n1	nt	nt	42	nt
O=C(O)C1C2C=CC(O2)C1C(=O)Nc1ccc(S(=O)(=O)N2CCc3ccccc32)cc1 (stereo not given)	-49	49*	31	3
Cc1nc2cc(N3CCN(C)CC3)c(NC(=O)Cc3ccccc3)cc2c(=O)n1Cc1ccccc1	19	-19	-67	-23
Cc1ccc(C2CC(c3cccs3)=NN2C(=O)CSc2nc3ccccc3o2)cc1 (stereo not given)	nt	nt	30	nt
CNC(=O)NC(=O)C(C)OC(=O)c1oc2ccccc2c1CSc1ccc(Cl)cc1 (stereo not given)	nt	nt	-26	nt
CNC(=O)C(=O)N/N=C/c1ccc(Br)cc1	nt	nt	71*	nt
Nc1cc(C(=O)O)c(Oc2ccc(Cl)cc2Cl)cc1C(=O)O	nt	nt	67*	nt
CCN(CC)C(=O)c1sc(NC(=O)c2ccc(OC)c([N+](=O)[O-])c2)c(C#N)c1C	nt	nt	-18	nt
CCOc1ccc(-n2c(SCc3ccc([N+](=O)[O-])cc3)nnc2-c2ccc(OC)cc2)cc1	nt	nt	67	nt
CCCS(=O)(=O)N1CCC(C(=O)NC2CCCC(C)C2C)CC1 (stereo not given)	46*	-46	-22	-14
CC(C)c1ccc(CN2CC(C(=O)Nc3ccccc3)CC2=O)cc1 (stereo not given)	nt	nt	75*	nt
CCc1cccc(CC)c1NC(=S)N(CCN(C)C)C(C)c1cccnc1 (stereo not given)	nt	nt	-15	nt
Cc1cc(C)n(-c2nc3c(c(=O)n(C)c(=O)n3C)n2CC(O)COc2ccccc2C)n1 (stereo not given)	10	-10	77*	-3
Nc1c(C(=O)NCC2CCCO2)sc2nc3c(c(-c4ccco4)c12)CC/C3=C\c1ccco1 (stereo not given)	nt	nt	-130	nt
Cn1c2ccccc2c2ncn(Cc3ccco3)c(=O)c21	15	-15	9	-12
O/N=C1/CCCSc2ccccc21	48*	-48	nt	6
SMILES	NFkB transloc pot	NFkB transloc inh	Insulin prom inh	HUVEC tox IL1B
CCOC(=O)N1CCN(C(=O)c2ccc3nc(C)sc3c2)CC1	-4	4	71*	-4
Cc1cc(C)nc(SCc2ccc(C(=O)N/N=C3\CCCC(=O)C3)cc2)n1	nt	nt	-11	nt
O=C(Nc1ccc([N+](=O)[O-])cc1)Nc1nc(-c2ccc(Cl)s2)cs1	nt	nt	78*	nt
CCCOc1ccc(/C=N/NC(=O)CSCc2ccc([N+](=O)[O-])cc2)cc1OCC	nt	nt	36	nt
Nc1cc(N)cc(-c2nc3ccccc3[nH]2)c1	1	-1	nt	-30
CCCOC(=O)c1c(-c2ccc(C)cc2C)csc1NC(=O)C1C2CCC(O2)C1C(=O)O (stereo not given)	nt	nt	-85	nt
Cc1cc(=O)oc2cc(OCC(=O)OCC(=O)Nc3ccccc3C(C)C)ccc12	nt	nt	60*	nt
COCCN(Cc1cc2cc3c(cc2nc1Cl)OCO3)C(=O)c1ccc(C)cc1	nt	nt	-12	nt
COc1ccc(N2CCN(C(=O)CSc3nnc4c(C)cc5cc(C)ccc5n34)CC2)cc1	-24	24	-25	92*
Cn1cccc1/C=C(/C#N)c1ccc(F)cc1	nt	nt	-438	nt
COc1cc(OC)cc(C(=O)NN2CCCCC2)c1	-56	56*	-29	-4
Cn1ncc(Br)c1C(=O)NC12CC3CC(CC(C3)C1)C2	nt	nt	23	nt
CN1CC=C2C(C#N)=C(N)C(C#N)(C#N)C(c3ccsc3)C2C1 (stereo not given)	10	-10	-51	2
CN(C)c1nc(N)nc(/C(C#N)=C/C2CC3C=CC2C3)n1 (stereo not given)	42*	-42	36	-1
O=C(c1ccc(N2CCCCC2)c([N+](=O)[O-])c1)N(c1ccccn1)c1ccccn1	nt	nt	21	nt
CCOC(=O)c1nn(-c2ccccc2)c2nnc(Cc3ccc(C)cc3)c(=O)n12	nt	nt	77*	nt
COc1ccc(NC(=O)c2cc(S(=O)(=O)N3CCS(=O)(=O)CC3)ccc2Cl)cc1	10	-10	38	-15

Assay outcomes as filed in PubChem BioAssay.
